Assays:
Format in all cases: functional
[1] = molecular target: Solute carrier family 2, facilitated glucose transporter member 1 (Homo sapiens) (UniProt P11166); assay: ST_JUDE_LEISH: Cytotoxicity at 2uM final concentration against transgenic Leishmania Mexicana promastigotes LmGLUT1 that are glucose transport deficient and complemented with the human glucose transporter GLUT1. Activity is measured by DNA content using SYBR green in vitro
[2] = molecular target: Hexose transporter 1 (Plasmodium falciparum) (UniProt O97467); assay: ST_JUDE_LEISH: Cytotoxicity at 2uM final concentration against transgenic Leishmania Mexicana promastigotes LmPfHT that are glucose transport deficient and complemented with the Plasmodium falciparum hexose transporter. Activity is measured by DNA content using SYBR green in vitro
[3] = molecular target: Glucose transporter (Leishmania mexicana) (UniProt O61059); assay: ST_JUDE_LEISH: Cytotoxicity at 2uM final concentration against transgenic Leishmania Mexicana promastigotes LmGT2 that are glucose transport deficient and complemented with the L. Mexicana glucose transporter 2. Activity is measured by DNA content using SYBR green in vitro

Sequence of Solute carrier family 2, facilitated glucose transporter member 1 (Homo sapiens) (P11166 whole entry): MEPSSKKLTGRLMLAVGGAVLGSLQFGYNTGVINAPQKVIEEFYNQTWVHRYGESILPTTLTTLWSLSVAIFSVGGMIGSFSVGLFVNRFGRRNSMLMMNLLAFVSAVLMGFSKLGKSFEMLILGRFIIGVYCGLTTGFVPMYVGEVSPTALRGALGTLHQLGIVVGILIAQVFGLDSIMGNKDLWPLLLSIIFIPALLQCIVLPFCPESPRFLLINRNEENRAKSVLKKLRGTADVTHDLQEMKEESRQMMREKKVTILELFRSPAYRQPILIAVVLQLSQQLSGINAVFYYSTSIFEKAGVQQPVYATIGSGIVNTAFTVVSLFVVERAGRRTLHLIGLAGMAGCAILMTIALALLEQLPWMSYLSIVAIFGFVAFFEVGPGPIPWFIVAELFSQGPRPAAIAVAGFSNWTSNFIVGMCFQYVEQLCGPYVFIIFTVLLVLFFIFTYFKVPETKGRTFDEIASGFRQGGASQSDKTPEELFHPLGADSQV

## NC1=NC(c2ccccc2)(c2ccccc2)C(=O)N1Cc1ccccc1Br
[1]
  inhibition: 7.09%
[2]
  inhibition: 4.75%
[3]
  inhibition: 6.62%

## CC1(C)N=C(N)N=C(N)N1c1ccc(Oc2ccc(Cl)cc2)c(Cl)c1
[1]
  inhibition: 0.34%
[2]
  inhibition: -1.08%
[3]
  inhibition: 2.05%

## Cc1onc(-c2ccccc2Cl)c1C(=O)Nc1cc(Cl)c(Cl)cc1Cl
[1]
  inhibition: 3.43%
[2]
  inhibition: 5.64%
[3]
  inhibition: 4.95%

## CN1CCN(CC(=O)Nc2cccc(-c3ccc(-c4nc5cc(F)ccc5[nH]4)s3)c2)CC1
[1]
  inhibition: 7.26%
[2]
  inhibition: 7.42%
[3]
  inhibition: 5.89%

## Cc1cc(N[C@@H](Cc2ccccc2)C(=O)Nc2ccccc2)nc(NCCc2ccc(F)cc2)n1
[1]
  inhibition: 3.66%
[2]
  inhibition: 3.68%
[3]
  inhibition: 1.86%

## COc1ccc(CNCc2ccc(-c3ccc(-c4nc5ccccc5[nH]4)cc3)cc2)cc1
[1]
  inhibition: 17.8%
[2]
  inhibition: 14.9%
[3]
  inhibition: 10.5%

## COc1ccc(CC(=O)Nc2ccc(-c3cccc(-c4nc5cccc(C)c5[nH]4)c3)cc2)cc1O
[1]
  inhibition: 3.89%
[2]
  inhibition: 5.29%
[3]
  inhibition: 5.34%

## COC(=O)c1ccc2c(-c3nc4ccc(OC)cc4[nH]3)c[nH]c2c1
[1]
  inhibition: 11.5%
[2]
  inhibition: 10.3%
[3]
  inhibition: 8.93%

## c1csc(-c2nc(NCC3CCCO3)ncc2-c2ccsc2)n1 (stereo not given)
[1]
  inhibition: 1.71%
[2]
  inhibition: 2.71%
[3]
  inhibition: 3.35%

## Cc1ccccc1C1CCN(C2CCC(NC(=O)/C=C/c3ccc4c(c3)OC(F)(F)O4)CC2)CC1 (stereo not given)
[1]
  inhibition: 0.14%
[2]
  inhibition: 5.21%
[3]
  inhibition: 2.92%

## COCCNCc1ccc(-c2cccc(CNC3CCN(Cc4ccccc4)CC3)c2)cc1
[1]
  inhibition: 4%
[2]
  inhibition: 3.16%
[3]
  inhibition: 4.77%

## Cc1ccc2cc(C3NC(=O)c4ccccc4N3)c(Cl)nc2c1 (stereo not given)
[1]
  inhibition: 18.9%
[2]
  inhibition: 16.3%
[3]
  inhibition: 14.9%

## Cc1cc(F)ccc1[C@H]1C[C@H](N2CCOCC2)CCN1C(=O)N(C)[C@@H](C)c1cc(C(F)(F)F)cc(C(F)(F)F)c1
[1]
  inhibition: 0.71%
[2]
  inhibition: 0.17%
[3]
  inhibition: -0.74%

## c1ccc2[nH]c(-c3ccc(-c4ccc(CN5CCN(CCN6CCOCC6)CC5)cc4)s3)nc2c1
[1]
  inhibition: 10.4%
[2]
  inhibition: 9.34%
[3]
  inhibition: 7.67%

## Cc1ccc(C(=O)NC2CCN(CCNC(=O)Nc3cc(C)nc4ccccc34)CC2)cc1
[1]
  inhibition: -1.56%
[2]
  inhibition: 0.53%
[3]
  inhibition: -1.45%

## O=C(/C=C/c1ccc(Cl)c(Cl)c1)N1CCC(CCN2CCC(c3nc4cc(O)ccc4[nH]3)CC2)CC1
[1]
  inhibition: 1.92%
[2]
  inhibition: 0.59%
[3]
  inhibition: -0.62%

## COc1ccc(-c2nc(NC(=O)CS(=O)(=O)c3ccc(C)cc3)sc2C)cc1
[1]
  inhibition: 8.39%
[2]
  inhibition: 6.4%
[3]
  inhibition: 0.17%

## COc1ccc2nccc([C@@H](O)CN3CCC(NCc4cnc5c(c4)NC(=O)CS5)CC3)c2c1
[1]
  inhibition: 2.7%
[2]
  inhibition: 4.54%
[3]
  inhibition: 1.2%

## Cc1n[nH]c2cc(Nc3ccnc(Nc4cccc(CN5CCOCC5)c4)n3)ccc12
[1]
  inhibition: 7.68%
[2]
  inhibition: 6.54%
[3]
  inhibition: 3.19%

## CN(C)c1ccc(CN2CCC(CNC(=O)c3cc(-c4cccc(C(F)(F)F)c4)cs3)C2)cc1 (stereo not given)
[1]
  inhibition: 2.15%
[2]
  inhibition: 1.34%
[3]
  inhibition: 1.72%

## Cc1cc(C(=O)OCC(=O)Nc2c(C)n(C)n(-c3ccccc3)c2=O)c(C)n1-c1ccc(F)cc1
[1]
  inhibition: -2.25%
[2]
  inhibition: -1.81%
[3]
  inhibition: -0.97%

## CN(CC(=O)Nc1cc(C(F)(F)F)ccc1-n1cncn1)Cc1ccc2ccccc2c1
[1]
  inhibition: 2.14%
[2]
  inhibition: 1.25%
[3]
  inhibition: 1.8%

## CCOc1cc2ncnc(Nc3ccc(OCc4c(Cl)cccc4Cl)c(OC)c3)c2cc1OCC
[1]
  inhibition: 4.01%
[2]
  inhibition: 4.16%
[3]
  inhibition: 3.54%

## O=C(N[C@H]1CCN(Cc2ccc(OCCN3CCNCC3)c(Cl)c2)C1)c1ccc(Cl)c(Cl)c1
[1]
  inhibition: -1.27%
[2]
  inhibition: -3.15%
[3]
  inhibition: -2.23%

## O=C(NCc1ccccc1F)c1ccc(N2CCC(NCc3cccc(-n4cccn4)c3)CC2)cc1
[1]
  inhibition: -0.13%
[2]
  inhibition: 3.43%
[3]
  inhibition: -1.93%

Reference: ChEMBL document CHEMBL3433997, “St. Jude Leishmania screening dataset” (2016)
